# Data from PubChem BioAssay AID1159580 (chemical genetic matrix, 2015).
# The whole screen tested about 5,500 compounds, of which about 2,000 (36%) were called active. Another 18% or so got no clear call; they are omitted. Some of the results follow. A number with no mark means an inactive call. Cut-off read from the data, not from the text of the source: active = normalized growth mostly below about 0.91 (no sharp cut-off); inconclusive = no clear call, values can overlap the other calls; inactive = mostly above about 0.92.
# Assay: chemical genetic growth profiling, strain panel (AID 1159580);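 note: tested at 20 µM; growth read once vehicle control cultures reached saturation at 30 °C; 1 = growth at the plate median or of vehicle wells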
# Details: growth OD
smiles,measurement,setting,value
O=C1C[C@@H](c2ccccc2)Oc2cc(O)cc(O)c21,normalized growth,"S. cerevisiae deletion strains, locus YBR021W, strain FUR4, stronger effect = lower value",0.958
same,normalized growth,"S. cerevisiae deletion strains, locus YBR229C, strain ROT2, stronger effect = lower value",0.927
same,normalized growth,"S. cerevisiae deletion strains, locus YCL029C, strain bik1, stronger effect = lower value",0.939
same,normalized growth,"S. cerevisiae deletion strains, locus YDL035C, strain GPR1, stronger effect = lower value",0.884
same,normalized growth,"S. cerevisiae deletion strains, locus YDL074C, strain BRE1, stronger effect = lower value",0.858
same,normalized growth,"S. cerevisiae deletion strains, locus YDL101C, strain DUN1, stronger effect = lower value",0.899
same,normalized growth,"S. cerevisiae deletion strains, locus YDL134C, strain PPH21, stronger effect = lower value",0.903
same,normalized growth,"S. cerevisiae deletion strains, locus YDL185W, strain tfp1, stronger effect = lower value",0.932
same,normalized growth,"S. cerevisiae deletion strains, locus YDL192W, strain arf1, stronger effect = lower value",0.871 (active)
same,normalized growth,"S. cerevisiae deletion strains, locus YDR101C, strain arx1, stronger effect = lower value",0.943
same,normalized growth,"S. cerevisiae deletion strains, locus YDR150W, strain NUM1, stronger effect = lower value",0.949
same,normalized growth,"S. cerevisiae deletion strains, locus YDR162C, strain NBP2, stronger effect = lower value",0.859
same,normalized growth,"S. cerevisiae deletion strains, locus YDR318W, strain mcm21, stronger effect = lower value",0.875 (active)
same,normalized growth,"S. cerevisiae deletion strains, locus YDR388W, stronger effect = lower value",0.95
same,normalized growth,"S. cerevisiae deletion strains, locus YDR502C, strain sam2, stronger effect = lower value",0.892 (active)
same,normalized growth,"S. cerevisiae deletion strains, locus YEL061C, strain CIN8, stronger effect = lower value",0.957
same,normalized growth,"S. cerevisiae deletion strains, locus YER110C, stronger effect = lower value",0.924
same,normalized growth,"S. cerevisiae deletion strains, locus YER155C, strain BEM2, stronger effect = lower value",0.955
same,normalized growth,"S. cerevisiae deletion strains, locus YER167W, strain BCK2, stronger effect = lower value",0.947
same,normalized growth,"S. cerevisiae deletion strains, locus YGL078C, strain dbp3, stronger effect = lower value",0.947
same,normalized growth,"S. cerevisiae deletion strains, locus YGL086W, strain mad1, stronger effect = lower value",1
same,normalized growth,"S. cerevisiae deletion strains, locus YGL248W, strain PDE1, stronger effect = lower value",0.884 (active)
same,normalized growth,"S. cerevisiae deletion strains, locus YGR078C, strain PAC10, stronger effect = lower value",0.86
same,normalized growth,"S. cerevisiae deletion strains, locus YGR135W, strain pre9, stronger effect = lower value",0.843 (active)
same,normalized growth,"S. cerevisiae deletion strains, locus YGR252W, strain gcn5, stronger effect = lower value",0.595 (active)
same,normalized growth,"S. cerevisiae deletion strains, locus YHR030C, strain SLT2, stronger effect = lower value",0.97
same,normalized growth,"S. cerevisiae deletion strains, locus YHR079C, strain IRE1 (second series), stronger effect = lower value",0.952
same,normalized growth,"S. cerevisiae deletion strains, locus YHR094C, strain hxt1, stronger effect = lower value",0.934
same,normalized growth,"S. cerevisiae deletion strains, locus YHR129C, strain ARP1, stronger effect = lower value",0.942
same,normalized growth,"S. cerevisiae deletion strains, locus YHR200W, strain rpn10, stronger effect = lower value",0.942
same,normalized growth,"S. cerevisiae deletion strains, locus YIL066C, strain RNR3, stronger effect = lower value",0.887
same,normalized growth,"S. cerevisiae deletion strains, locus YIL073C, strain SPO22, stronger effect = lower value",0.91
same,normalized growth,"S. cerevisiae deletion strains, locus YIL125W, strain kgd1, stronger effect = lower value",0.957
same,normalized growth,"S. cerevisiae deletion strains, locus YIR030C, strain dcg1, stronger effect = lower value",0.942
same,normalized growth,"S. cerevisiae deletion strains, locus YJL095W, strain BCK1, stronger effect = lower value",0.816
same,normalized growth,"S. cerevisiae deletion strains, locus YJL134W, strain LCB3, stronger effect = lower value",0.963
same,normalized growth,"S. cerevisiae deletion strains, locus YJL168C, strain set2, stronger effect = lower value",0.961
same,normalized growth,"S. cerevisiae deletion strains, locus YJL187C, strain SWE1 (second series), stronger effect = lower value",0.893
same,normalized growth,"S. cerevisiae deletion strains, locus YJR043C, strain POL32, stronger effect = lower value",0.906
same,normalized growth,"S. cerevisiae deletion strains, locus YJR075W, strain HOC1, stronger effect = lower value",0.919
same,normalized growth,"S. cerevisiae deletion strains, locus YKL009W, strain mrt4, stronger effect = lower value",0.847 (active)
same,normalized growth,"S. cerevisiae deletion strains, locus YKL068W, stronger effect = lower value",0.949
same,normalized growth,"S. cerevisiae deletion strains, locus YKL085W, strain MDH1 (second series), stronger effect = lower value",0.929
same,normalized growth,"S. cerevisiae deletion strains, locus YKL085W, strain MDH1, stronger effect = lower value",0.929
same,normalized growth,"S. cerevisiae deletion strains, locus YKL190W, strain CNB1, stronger effect = lower value",0.955
same,normalized growth,"S. cerevisiae deletion strains, locus YKR001C, strain vps1, stronger effect = lower value",0.878 (active)
same,normalized growth,"S. cerevisiae deletion strains, locus YLR039C, strain RIC1, stronger effect = lower value",0.711
same,normalized growth,"S. cerevisiae deletion strains, locus YLR058C, strain SHM2, stronger effect = lower value",0.887 (active)
same,normalized growth,"S. cerevisiae deletion strains, locus YLR102C, strain apc9, stronger effect = lower value",0.957
same,normalized growth,"S. cerevisiae deletion strains, locus YLR262C, strain YPT6, stronger effect = lower value",0.656
same,normalized growth,"S. cerevisiae deletion strains, locus YLR268W, strain sec22, stronger effect = lower value",0.943
same,normalized growth,"S. cerevisiae deletion strains, locus YLR330W, strain CHS5, stronger effect = lower value",0.946
same,normalized growth,"S. cerevisiae deletion strains, locus YLR342W, strain FKS1 (second series), stronger effect = lower value",0.79 (active)
same,normalized growth,"S. cerevisiae deletion strains, locus YLR371W, strain rom2, stronger effect = lower value",0.968
same,normalized growth,"S. cerevisiae deletion strains, locus YLR418C, strain cdc73, stronger effect = lower value",0.711 (active)
same,normalized growth,"S. cerevisiae deletion strains, locus YML016C, strain PPZ1, stronger effect = lower value",0.96
same,normalized growth,"S. cerevisiae deletion strains, locus YML032C, strain rad52, stronger effect = lower value",0.864 (active)
same,normalized growth,"S. cerevisiae deletion strains, locus YML124C, strain tub3, stronger effect = lower value",0.947
same,normalized growth,"S. cerevisiae deletion strains, locus YMR078C, strain ctf18, stronger effect = lower value",0.929
same,normalized growth,"S. cerevisiae deletion strains, locus YMR223W, strain ubp8, stronger effect = lower value",0.862 (active)
same,normalized growth,"S. cerevisiae deletion strains, locus YMR307W, strain GAS1, stronger effect = lower value",0.742
same,normalized growth,"S. cerevisiae deletion strains, locus YNL067W, strain RPL9B, stronger effect = lower value",0.884
same,normalized growth,"S. cerevisiae deletion strains, locus YNL128W, strain TEP1, stronger effect = lower value",0.936
same,normalized growth,"S. cerevisiae deletion strains, locus YNL153C, strain GIM3, stronger effect = lower value",0.895
same,normalized growth,"S. cerevisiae deletion strains, locus YNL233W, strain BNI4, stronger effect = lower value",0.886
same,normalized growth,"S. cerevisiae deletion strains, locus YNL250W, strain rad50, stronger effect = lower value",0.954
same,normalized growth,"S. cerevisiae deletion strains, locus YNL271C, strain bni1, stronger effect = lower value",0.93
same,normalized growth,"S. cerevisiae deletion strains, locus YNL298W, strain CLA4, stronger effect = lower value",0.877 (active)
same,normalized growth,"S. cerevisiae deletion strains, locus YNL307C, strain MCK1, stronger effect = lower value",0.901 (active)
same,normalized growth,"S. cerevisiae deletion strains, locus YNL322C, strain KRE1, stronger effect = lower value",0.938
same,normalized growth,"S. cerevisiae deletion strains, locus YNR052C, strain pop2, stronger effect = lower value",0.943
same,normalized growth,"S. cerevisiae deletion strains, locus YOL012C, strain htz1",0.987
same,normalized growth,"S. cerevisiae deletion strains, locus YOL147C, strain pex11, stronger effect = lower value",0.933
same,normalized growth,"S. cerevisiae deletion strains, locus YOR061W, strain CKA2, stronger effect = lower value",0.934
same,normalized growth,"S. cerevisiae deletion strains, locus YOR069W, strain VPS5, stronger effect = lower value",0.943
same,normalized growth,"S. cerevisiae deletion strains, locus YOR136W, strain idh2, stronger effect = lower value",0.968
same,normalized growth,"S. cerevisiae deletion strains, locus YOR144C, strain elg1, stronger effect = lower value",0.945
same,normalized growth,"S. cerevisiae deletion strains, locus YOR184W, strain ser1, stronger effect = lower value",0.757 (active)
same,normalized growth,"S. cerevisiae deletion strains, locus YOR316C, strain cot1, stronger effect = lower value",0.943
same,normalized growth,"S. cerevisiae deletion strains, locus YPL055C, strain LGE1, stronger effect = lower value",0.844
same,normalized growth,"S. cerevisiae deletion strains, locus YPL241C, strain CIN2, stronger effect = lower value",0.955
same,normalized growth,"S. cerevisiae deletion strains, locus YPR119W, strain clb2, stronger effect = lower value",0.949
same,normalized growth,"S. cerevisiae deletion strains, locus YPR141C, strain kar3, stronger effect = lower value",0.955
same,normalized growth,"S. cerevisiae deletion strains, locus YPR163C, strain tif3, stronger effect = lower value",0.927
same,normalized growth,"S. cerevisiae deletion strains, locus YPR167C, strain met16, stronger effect = lower value",0.909 (active)
same,normalized growth,"S. cerevisiae deletion strains, strain wtn01, stronger effect = lower value",0.99
same,normalized growth,"S. cerevisiae strains, strain wild type, stronger effect = lower value",0.927
